Shiga toxin inh: inhibitors of Shiga toxin in Vero cells; Vero cells, Shiga toxin protein synthesis inhibition reporter; inhibition, % at 38.7 µM; 290,000 tested, 9.2% active; in the data active means inhibition mostly above about 28%, no sharp cut-off; inactive means mostly below about 43%; further: 0% is about no effect
NS1 function inh: blocks influenza NS1 protein function | Potency, µM (series often up to 46.1 µM), inactives show at the highest dose activity, positive = more growth | 270,000 tested, 0.4% active | AID 2326; calls by dose curve; further: potency means the concentration at half of the fitted maximal effect; actives are rising curves; nearly all actives have a fitted effect of over 50% in size
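A cell-based growth assay was used: compounds that relieve NS1-induced slow growth of budding yeast raise OD600. Assay medium was yeast nitrogen base with ammonium sulphate and -URA supplement, pH 6.0, with 2% galactose.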
Cycloheximide cs: affects cycloheximide protein synthesis inhibition readout, counter-screen | cell reporter, cycloheximide protein synthesis inhibition counterscreen | max response, % | 300,000 tested, 12% active; in the data active means max response mostly above about 13%, no sharp cut-off; inactive means mostly below about 14%; further: read at 38.3 µM for the half of the compounds with a filed dose; 0% is about no effect
Sm TGR inh: inhibitors of Schistosoma mansoni thioredoxin glutathione reductase; Q962Y6; purified TGR, DTNB reduction, TNB absorbance 405 nm; Potency, µM (series often up to 114 µM), inactives show top-dose activity change, negative = inhibition, hits mostly inhibitors; 360,000 tested, 3% active; further: potency means the concentration at half of the fitted maximal effect; on the % scale 0 is the no-effect control and ±100 the full control effect; nearly all actives have a fitted effect of over 60% in size
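TGR 20 nM + NADPH 100 uM (dispensed conc.), cpd preinc 15 min RT; start with NADPH (500 uM addition) then DTNB (15 mM addition). Kinetic TNB absorbance, 405 nm filter. Four-parameter Hill fit across titration.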
Pf growth 96h: inhibits malaria parasite growth, 96 h. Potency, µM (titrated, usually from 28.7 µM), without a hit: top-dose activity change, negative = inhibition, most hits filed as inhibitors. 320,000 tested, 6.9% active. P. falciparum luciferase reporter growth, 96 h; further: potency means the concentration at half of the fitted maximal effect; on the % scale 0 is the no-effect control and ±100 the full control effect
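Two parasite generations (96 h, 37 C, 5% CO2) of compound exposure in infected erythrocytes (0.05% parasitemia, 2% hematocrit). Luciferase-reporter P. falciparum; decreased luminescence indicates inhibited growth, aimed at apicoplast-acting delayed death.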
Pf growth 48h: inhibits P. falciparum growth in the first generation, 48 h. 310,000 tested, 5.9% active. AID 504832. P. falciparum luciferase growth in erythrocytes, 48 h. Potency, µM (top dose mostly 28.7 µM), inactives show top-dose activity change, negative = inhibition, actives largely listed as inhibitors; further: potency means the concentration at half of the fitted maximal effect; on the % scale 0 is the no-effect control and ±100 the full control effect
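Here the parasites carry a stable luciferase gene and grow inside erythrocytes in Albumax-based RPMI medium with compound for one erythrocytic cycle. Activity is scored as loss of luminescent signal.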
An asterisk follows results filed as active; i = inactive; u = inconclusive; x = not tested or not shown; [ ] = remark or other dose. This is a sample that favours compounds with a hit; in the whole collection about 21% have one here. Unless noted, the call rests on the fitted dose curve; in most records, active means well fitted curve in the direction sought with a large enough effect; inconclusive means small, poorly fitted or top-dose-only effect, or another doubt; inactive means no such curve, though single readings can be large; an effect the other way counts as inactive or inconclusive.

SMILES	Shiga toxin inh	NS1 function inh	Cycloheximide cs	Sm TGR inh	Pf growth 96h	Pf growth 48h
Cc1ccc(N2CC(C(=O)NC3=NCCS3)CC2=O)cc1C (stereo unspecified)	3	3%	-1	6%	x	u
Fc1ccccc1-c1nc(NCc2ccco2)c2ccccc2n1	-8	-2%	-2	10%	-6%	u
O=C(NNC(=O)c1ccccc1Cl)c1csc(N2CCOCC2)n1	x	x	x	3%	21%	86%
c1ccc2c(c1)Nc1ccccc1S2	8	-2%	0	-2%	4.8µM*	12µM*
O=C(CSc1nc2c([nH]c3ccccc32)c(=O)n1-c1ccc(Cl)cc1)N1CCOCC1	x	x	x	5%	x	x
COc1ccc(CCC(=O)Nc2cc(S(=O)(=O)N3CCOCC3)ccc2OC(C)C)cc1	x	x	x	-6%	u	u
CC(C)c1ccccc1NC(=O)COC(=O)c1c2c(nc3ccccc13)CCN(Cc1ccccc1)C2	-25	-14%	-4	-2%	13µM*	8.3µM*
CC(C)CCNC(=O)c1ccc(Cl)c(N)c1	57*	0%	37*	x	55%	36%
Cc1ccc(C(=O)CSc2cc(C)[nH]c(=O)n2)cc1	84*	16%	37*	35%	138%	151%
Cc1cnc(C(=O)OCC(=O)Nc2ccccc2-c2ccccc2)cn1	x	x	x	-20%	59%	-17%
Cc1ccc(C)c(CN2C(=O)CSc3ccc(C(=O)NCCc4ccc(Cl)cc4)cc32)c1	x	x	x	-2%	x	x
CCOc1ccc(-n2c(=O)c3sccc3n(CC(=O)NCC3CCCO3)c2=O)cc1 (stereo unspecified)	-17	0%	-4	7%	u	39%
Cc1oc(-c2ccc(F)cc2)nc1CN(Cc1ccccn1)CC1CCCO1 (stereo unspecified)	-8	1%	-3	40µM*	u	u
COc1cccc(CNC(=O)Cn2cc3c(n2)-c2c(oc(C(=O)N4CCOCC4)c2C)CC3)c1	x	x	x	4%	x	x
COc1cc(S(=O)(=O)NCCc2c(C)[nH]c3ccccc23)c(C)cc1C	x	x	x	3%	x	x
CC(C)CCNC(=O)c1ccc2c(c1)NC(=O)C(C(C)C)N2 (stereo unspecified)	x	x	x	-1%	x	x
CC(=O)NCCC(=O)Nc1cc(S(=O)(=O)N2CCCCC2)ccc1N1CCCCC1	x	x	x	-3%	1.2µM*	1.2µM*
COc1ccc(NC(C)=O)cc1S(=O)(=O)N1CCn2cccc2C1C (stereo unspecified)	x	x	x	25µM*	-1%	u
COC(=O)c1ccc(NC(=O)CN2CCN(c3ccccc3C)CC2)cc1	-5	-29%	-1	0%	9.3µM*	16%
COc1ccc(/C=C/C(=O)C(C)(C)C)cc1OC	12	-3%	16*	43%	u	-11%
CN(C)S(=O)(=O)c1cccc(NC(=S)NCCCn2ccnc2)c1	-4	x	1	50µM*	-5%	4%
CCOC(=O)c1ccc(N2CCN(c3ccccc3F)CC2)c(NC(=O)Nc2ccc(Cl)c(Cl)c2)c1	x	x	x	7%	x	x
CNC(=S)NCCCc1ccccc1	16	0%	6	0%	5.2µM*	-2%
COc1cccc(C(=O)Nc2cc(-c3cn4cccnc4n3)ccc2C)c1OC	x	x	x	-4%	x	x
CN(C(=S)NC(=O)c1ccc(F)cc1)C1CCCCC1	29	-11%	19*	3%	u	u
SMILES	Shiga toxin inh	NS1 function inh	Cycloheximide cs	Sm TGR inh	Pf growth 96h	Pf growth 48h
O=C(NC1=NCCS1)c1ccncc1	8	u	-2	-1%	-17%	10%
CCn1c(C)nc2cc(C(=O)N/N=C/c3cccc(O)c3O)ccc21	67*	-6%	31*	-34%	u	10µM*
CCC1Oc2ccc(C)cc2N(CC(=O)NCc2ccc(OC)cc2)C1=O (stereo unspecified)	x	x	x	-2%	x	x
COc1cc([N+](=O)[O-])ccc1NC(=O)Nc1nc2c(s1)CCCC2	10	3%	-2	3%	-5%	1.5µM*
Cc1nc2ccccn2c1-c1csc(Nc2cccc(C(=O)O)c2)n1	43	-1%	-7	-19%	9%	22%
CCCCCCn1ccc(=N)cc1	-9	-20%	7	2%	0.47µM*	3.3µM*
CCOc1cc(/C=C(\C#N)C(N)=O)cc(CSc2ccccc2)c1O	19	x	-1	x	x	x
CCOC(=O)C1=C(c2ccccc2)OC(N)=C(C#N)C1C1CCCCC1 (stereo unspecified)	27	-1%	-4	-2%	x	8%
O=C(NNC(=O)c1ccccc1Br)c1cccc(Cl)c1	50*	-78%	83*	10%	129%	61%
CS(=O)(=O)N(CC(=O)Nc1ccc2c(c1)OCO2)Cc1ccccc1	28	-4%	13*	-7%	-7%	-2%
CCOc1ccc(S(=O)(=O)N2CCCCC2)cc1NC(=O)CCNC(=O)c1ccco1	x	x	x	-3%	u	3.3µM*
CCN1C(=O)C(CC(=O)Nc2ccc(OC)cc2)N(Cc2cccnc2)C1=S (stereo unspecified)	-12	8%	1	-28%	u	2%
COc1cc(C(=O)NNC(=O)c2cccc(Cl)c2)ccc1OCC(=O)N1CCOCC1	x	x	x	-7%	u	-14%
O=c1c2c3c(sc2nc2n1CCCCC2)CCCC3	97*	-12%	31*	-16%	x	120%
CCOc1cc(C(=O)Nc2cc(C)ccc2C)ccc1OCC(=O)N1CCCCC1	-8	-6%	-6	-5%	u	u
COc1ccc(S(=O)(=O)N(C)C)cc1NCC(=O)Nc1ccc(Br)c(C)c1	-15	x	2	-3%	u	10µM*
[N-]=[N+]=NC[C@@H]1O[C@@H](n2cnc3c(N)ncnc32)[C@@H]2O[C@@H]21	x	-3%	x	x	x	x
Cc1cccc(N2C(=O)c3ccccc3C2=O)n1	15	0%	9	2%	32%	13%
Cc1ccccc1Cn1nnc(-c2ccc3c(c2)OCO3)n1	54*	-30%	49*	2%	-20%	58%
COc1ccc2nc(SCC(=O)Nc3cc(C)on3)c(C#N)cc2c1	-3	7%	-3	-4%	1%	48%
Cc1c(CN(C)Cc2cn(C)nc2-c2ccccc2F)[nH]c2ccccc12	-18	0%	-2	-5%[57.1 µM]	3.7µM*	-9%
O=C(CN1C(=O)NC2(CCCC2)C1=O)N1CCN(Cc2ccccc2)CC1	x	x	x	0%	1%	u
Cc1ccccc1Cn1c(C)c(CNCc2ccccc2)c(C(=O)O)c1C	x	x	x	-12%	x	x
CN(C)S(=O)(=O)c1cc(NC(=O)CN2CCN(c3ccc(O)cc3)CC2)ccc1Cl	25	x	-1	79µM*	u	u
O=C1c2ccccc2[C@@H]([C@@H]2c3ccccc3C(=O)c3cc(Br)ccc32)c2ccc(Br)cc21	x	-11%	x	x	x	x

Source: PubChem
